Experimental findings from PubChem BioAssay (NCATS) are described below.

Assay [1] deals with Parathyroid hormone/parathyroid hormone-related peptide receptor (Homo sapiens) (UniProt Q03431). Briefly: qHTS for PTHR1 Agonists: Optimization Screen against the NCGC LOPAC library (AID 1347079).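 Note: GloSensor cAMP luminescence in HEK-293 GP2 cells expressing human PTHR1 with IBMX.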 The essentials:
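Agonist readout: GloSensor cAMP luminescence, read after 15 min at room temperature. HEK-293-derived GP2 line carries PTHR1; compounds tested as a titration for 1 hr at 37C in presence of IBMX. M-PTH (1-15) served as control.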
In general terms: Quantitative high-throughput screening tests each substance at several concentrations.

The nature of assay [2]: qHTS for Inhibitors of the Functional Ribonucleoprotein Complex (vRNP) of Lassa (LASV) Arenavirus: LASV Primary Screen - GLuc reporter signal (AID 1347082; calls by dose curve; tested in HEK293 reporter line; note: nearly all actives have a fitted effect of over 60% in size; note: potency is the fitted concentration of half-maximal effect).
Assay [3] can be described thus: qHTS for Inhibitors of the Functional Ribonucleoprotein Complex (vRNP) of Lassa (LASV) Arenavirus: Viability assay - alamar blue signal for LASV Primary Screen (AID 1347083; calls by dose curve; tested in HEK293 reporter line; note: nearly all actives have a fitted effect of over 80% in size; note: potency is the fitted concentration of half-maximal effect).
Assay [4] can be described thus: qHTS for Inhibitors of the Functional Ribonucleoprotein Complex (vRNP) of Lymphocytic Choriomeningitis Arenaviruses (LCMV): Viability assay - alamar blue signal for LCMV Primary Screen (AID 1347085; calls by dose curve; tested in HEK293 reporter line; note: nearly all actives have a fitted effect of over 80% in size; note: potency is the fitted concentration of half-maximal effect).
Assay [5] concerns the target Nucleoprotein (Lymphocytic choriomeningitis virus (strain Armstrong)) (UniProt P09992). Briefly: qHTS for Inhibitors of the Functional Ribonucleoprotein Complex (vRNP) of Lymphocytic Choriomeningitis Arenaviruses (LCMV): LCMV Primary Screen - GLuc reporter signal (AID 1347086; calls by dose curve; note: nearly all actives have a fitted effect of over 70% in size; note: potency is the fitted concentration of half-maximal effect).
A short description of assay [6]: qHTS of pediatric cancer cell lines to identify multiple opportunities for drug repurposing: Primary screen for TC32 cells (AID 1347089). Note: nearly all actives have a fitted effect of over 60% in size. The essentials: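 Luminescent CellTiter-Glo read-out of metabolically active TC32 cells after 48 h compound exposure. Primary: MIPE 11-point, 0.78 nM–46 µM; NPC 8-point, 0.59 nM–46 µM. Confirmatory: 11-point dilutions.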
Assay [7] is described as follows: qHTS of pediatric cancer cell lines to identify multiple opportunities for drug repurposing: Primary screen for DAOY cells (AID 1347090). Note: nearly all actives have a fitted effect of over 55% in size. Note: potency is the fitted concentration of half-maximal effect. The essentials: (§1)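 Cell viability, CellTiter-Glo luminescence; 500-1,000 cells/well, 8- or 11-point titration, 48 h compound exposure at 37 degrees C, 5% CO2. Controls: DMSO neutral, bortezomib 2.3 µM final as positive.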
Assay [8] can be described thus: qHTS of pediatric cancer cell lines to identify multiple opportunities for drug repurposing: Primary screen for SJ-GBM2 cells (AID 1347091). The essentials: as §1
Assay [9] can be described thus: qHTS of pediatric cancer cell lines to identify multiple opportunities for drug repurposing: Primary screen for A673 cells (AID 1347092). Note: nearly all actives have a fitted effect of over 45% in size. Note: potency is the fitted concentration of half-maximal effect. The essentials:
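A673 cells (500-1,000 cells/well in growth media) were pre-incubated 5 h at 37 degrees C, then exposed to compounds for 48 h. Viability was read as CellTiter-Glo luminescence; concentration-response curves came directly from the primary screen.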

A short description of assay [10]: qHTS of pediatric cancer cell lines to identify multiple opportunities for drug repurposing: Primary screen for SK-N-MC cells (AID 1347093). Note: potency is the fitted concentration of half-maximal effect. The essentials: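 Metabolically active cells were quantified by ATP-dependent luminescence (CellTiter-Glo, 15 min at room temperature) following 48 h treatment. Cells had been plated at 500-1,000 per well and settled for 5 h beforehand.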

Assay [11] in a line: qHTS of pediatric cancer cell lines to identify multiple opportunities for drug repurposing: Primary screen for BT-37 cells (AID 1347094). Note: potency is the fitted concentration of half-maximal effect. The essentials:
(§2)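 Quantitative HTS format: each compound titrated (MIPE 11 points from 0.78 nM, NPC 8 points from 0.59 nM) onto cells plated 5 hours earlier. After 48 h at 37 degrees C, CellTiter-Glo luminescence was recorded.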

Assay [12] can be described thus: qHTS of pediatric cancer cell lines to identify multiple opportunities for drug repurposing: Primary screen for NB-EBc1 cells (AID 1347095). The essentials: as §2
Assay [13] is described as follows: qHTS of pediatric cancer cell lines to identify multiple opportunities for drug repurposing: Primary screen for U-2 OS cells (AID 1347096). Note: nearly all actives have a fitted effect of over 50% in size. The essentials: (§3)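 Cells (500-1,000/well) rested 5 h, then received compounds for 48 h; metabolically active cells were measured by CellTiter-Glo luminescence. Final concentrations spanned up to 46 µM (MIPE, 11-point) or 0.59 nM-46 µM (NPC, 8-point) in primary screens, 11-point in follow-ups.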

Assay [14] in a line: qHTS of pediatric cancer cell lines to identify multiple opportunities for drug repurposing: Primary screen for Saos-2 cells (AID 1347097). Note: nearly all actives have a fitted effect of over 40% in size. The essentials: as §2
Assay [15] can be described thus: qHTS of pediatric cancer cell lines to identify multiple opportunities for drug repurposing: Primary screen for SK-N-SH cells (AID 1347098). Note: nearly all actives have a fitted effect of over 65% in size. Note: potency is the fitted concentration of half-maximal effect. The essentials: as §3
Assay [16] can be described thus: qHTS of pediatric cancer cell lines to identify multiple opportunities for drug repurposing: Primary screen for NB1643 cells (AID 1347099). Note: nearly all actives have a fitted effect of over 50% in size. Note: potency is the fitted concentration of half-maximal effect. The essentials:
as §2

A short description of assay [17]: qHTS of pediatric cancer cell lines to identify multiple opportunities for drug repurposing: Primary screen for LAN-5 cells (AID 1347100). Note: potency is the fitted concentration of half-maximal effect. The essentials:
as §3

Assay [18] in a line: qHTS of pediatric cancer cell lines to identify multiple opportunities for drug repurposing: Primary screen for BT-12 cells (AID 1347101). Note: nearly all actives have a fitted effect of over 25% in size. The essentials:
as §3

Assay [19] is described as follows: qHTS of pediatric cancer cell lines to identify multiple opportunities for drug repurposing: Primary screen for Rh18 cells (AID 1347102). Note: nearly all actives have a fitted effect of over 65% in size. The essentials:
as §3

The nature of assay [20]: qHTS of pediatric cancer cell lines to identify multiple opportunities for drug repurposing: Primary screen for OHS-50 cells (AID 1347103). Note: nearly all actives have a fitted effect of over 40% in size. Note: potency is the fitted concentration of half-maximal effect. The essentials:
as §3

Each structure is given as a SMILES string. Records with an inconclusive call do not appear. The source made the active and inactive calls. Unless noted, calls come from the whole dose curve; as a rule, active = well fitted curve in the direction sought with a large enough effect; inconclusive = small, poorly fitted or top-dose-only effect, or another doubt; inactive = no such curve, though single readings can be large; an effect the other way counts as inactive or inconclusive.

Parathyroid hormone/parathyroid hormone-related peptide receptor (Homo sapiens), sequence (Q03431 whole entry, looked up): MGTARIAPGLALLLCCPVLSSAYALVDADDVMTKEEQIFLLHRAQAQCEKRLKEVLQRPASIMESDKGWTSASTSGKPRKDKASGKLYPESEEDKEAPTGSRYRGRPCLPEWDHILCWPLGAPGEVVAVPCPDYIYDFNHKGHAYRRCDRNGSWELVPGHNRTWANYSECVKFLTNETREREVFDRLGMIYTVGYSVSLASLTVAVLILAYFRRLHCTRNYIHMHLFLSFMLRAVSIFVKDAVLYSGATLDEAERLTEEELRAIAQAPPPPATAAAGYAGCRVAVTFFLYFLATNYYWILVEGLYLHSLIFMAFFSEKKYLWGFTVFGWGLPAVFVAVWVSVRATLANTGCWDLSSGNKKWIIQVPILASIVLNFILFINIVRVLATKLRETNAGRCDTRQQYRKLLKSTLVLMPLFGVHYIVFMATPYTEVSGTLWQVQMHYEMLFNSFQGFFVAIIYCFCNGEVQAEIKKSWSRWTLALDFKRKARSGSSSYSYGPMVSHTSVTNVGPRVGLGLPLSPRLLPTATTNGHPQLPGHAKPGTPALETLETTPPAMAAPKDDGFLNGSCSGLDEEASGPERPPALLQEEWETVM
Nucleoprotein (Lymphocytic choriomeningitis virus (strain Armstrong)), sequence (P09992 whole entry, looked up): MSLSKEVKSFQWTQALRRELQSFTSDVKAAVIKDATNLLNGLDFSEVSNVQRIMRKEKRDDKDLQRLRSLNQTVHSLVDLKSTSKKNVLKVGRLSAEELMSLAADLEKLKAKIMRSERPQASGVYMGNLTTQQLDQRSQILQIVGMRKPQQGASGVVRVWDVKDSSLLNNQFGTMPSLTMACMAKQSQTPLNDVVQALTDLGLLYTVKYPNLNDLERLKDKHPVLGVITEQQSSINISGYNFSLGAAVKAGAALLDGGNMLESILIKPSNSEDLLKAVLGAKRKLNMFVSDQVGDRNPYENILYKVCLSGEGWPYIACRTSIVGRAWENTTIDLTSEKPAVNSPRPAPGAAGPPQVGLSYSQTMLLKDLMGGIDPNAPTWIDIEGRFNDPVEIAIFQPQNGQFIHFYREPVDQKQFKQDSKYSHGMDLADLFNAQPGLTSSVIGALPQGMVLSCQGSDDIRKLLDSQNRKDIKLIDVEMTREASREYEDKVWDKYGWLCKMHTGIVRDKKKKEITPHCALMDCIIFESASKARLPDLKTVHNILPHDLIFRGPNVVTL

With `CC(Cc1ccc(O)cc1)NCC(O)c1cc(O)cc(O)c1` (stereo not drawn), the result in [1] was inactive. Further, the Potency result in assay [2], in assay [3], in assay [4], in assay [5], in [6] and in assay [7] was “inactive” throughout. Further, the Potency entry in [8], in assay [9], in assay [10], in assay [11], in [12] and in [13] was “inactive” throughout. In addition, the Potency entry in assay [14], in assay [15], in assay [16], in [17], in assay [18] and in assay [19] was “inactive” in each case. Besides, the Potency result in [20] was “inactive”.
With `Cc1cnc(-c2cnc(NCCNc3ccc(C#N)cn3)nc2-c2ccc(Cl)cc2Cl)[nH]1`, the Potency entry in assay [2] and in assay [3] was “inactive” throughout.
Consider `CC1=NN=C(c2ccc(N)cc2)c2cc3c(cc2C1)OCO3`, for which the compound was called inactive in assay [1]. Besides, the Potency result in assay [2], in assay [3], in assay [4], in assay [5], in [6] and in assay [7] was “inactive” in each case. In addition, the Potency result in [8], in assay [9], in [10], in assay [11], in assay [12] and in assay [17] was “inactive” each time. Further, the Potency entry in [18], in assay [19] and in assay [20] was “inactive” in each case.
As for `c1cc(-c2cnn3cc(-c4ccc(OCCN5CCCCC5)cc4)cnc23)ccn1`, the Potency is 34.3 µM (active) in assay [2] and 17.2 µM (active) in assay [3].
Regarding `CC(C)c1ccc2c(c1)c(SC(C)(C)C)c(CC(C)(C)C(=O)O)n2Cc1ccc(Cl)cc1`, the Potency in [2] and in [3] was 12.2 µM (active) throughout.
Take `COC(=O)[C@@H](N)CCCN=C(N)N[N+](=O)[O-]`: the compound was called inactive in [1]. Further, the Potency entry in assay [5], in [6], in [8], in assay [11], in assay [12] and in assay [13] was “inactive” each time. For the same compound, the Potency result in [14], in [17], in [18], in assay [19] and in [20] was “inactive” throughout. The Potency in [10] was 6.62 µM (active); in assay [15], 6.07 µM (active); in [16] it was 9.35 µM (active).
Regarding `CN1C2CCC1CC(OC(=O)c1cc(Cl)cc(Cl)c1)C2` (stereo not drawn), the result in [1] was inactive. In addition, the Potency result in [2], in assay [3], in assay [4] and in [5] was “inactive” in each case.
Take `O=C(Nc1cccnc1)N1CCC(Cc2cccc(Oc3ccc(C(F)(F)F)cn3)c2)CC1`: the Potency in assay [2] is 21.7 µM (active); in assay [3], 15.3 µM (active).
Take `CC[C@@H](C(N)=O)N1CCCC1=O`: the compound was called inactive in assay [1]. Moreover, the Potency result in assay [4], in [5], in assay [6], in [7], in assay [8] and in assay [11] was “inactive” each time. The Potency result in [12], in assay [14], in [17], in assay [18], in assay [19] and in assay [20] was “inactive” in each case. For the same compound, the Potency in assay [10] is 26.4 µM (active).
As to `CN(C)CC=CC(=O)Nc1cc2c(Nc3ccc(F)c(Cl)c3)ncnc2cc1O[C@H]1CCOC1`, the Potency is 13.7 µM (active) in [2] and 24.3 µM (active) in assay [3].
As to `CCCN(CCC)[C@@H]1CCc2ccc(O)cc2C1`, the call in [1] was inactive. The Potency result in [2], in assay [3], in assay [4] and in assay [5] was “inactive” throughout.
In the case of `Nc1cccc2c(N)cccc12`, the Potency entry in assay [2] is “inactive”.
In the case of `C#CCOC(=O)C1=CCCN(C)C1`, in [1], the outcome was inactive. The Potency result in [2], in [3], in assay [4] and in assay [5] was “inactive” each time.
Consider `c1ccc(CCCN2CCN(CCOC(c3ccccc3)c3ccccc3)CC2)cc1`, for which, in assay [1], the result was inactive. The Potency entry in assay [2], in assay [3], in assay [4], in [5], in assay [6] and in assay [13] was “inactive” throughout. Besides, the Potency in assay [7] is 29.6 µM (active); in assay [9] it was 23.5 µM (active); in [11], 24.3 µM (active); in [16] it was 26.4 µM (active); in [17], 29.6 µM (active); in [20], 21.7 µM (active).
Regarding `CCCCn1c(=O)n(Cc2ccccc2F)c(=O)c2[nH]c(Cc3ccc(NC(C)=O)cc3)nc21`, the Potency result in assay [2] is “inactive”.
Same read-out and setting: the same measure for `Cc1ccc(NC(=O)c2ccc(CN3CCN(C)CC3)cc2)cc1Nc1nc(-c2cccnc2)cs1`: “inactive”; for `COc1cc2c(cc1O)CC[C@@H]1[C@@H]2CC[C@]2(C)[C@@H](O)CC[C@@H]12`: “inactive”.
Turning to `CC(=O)N(C)C1(c2ccccc2)CCN(CCC[C@]2(c3ccc(Cl)c(Cl)c3)CCCN(C(=O)c3ccccc3)C2)CC1`, the Potency result in assay [2] and in assay [3] was “inactive” throughout.
As for `CC1=C[C@@H]2[C@@H]([C@@H](O)C[C@@]3(C)[C@H]2C[C@@H](C)[C@]3(O)C(=O)CO)[C@@]2(C)Cc3cnn(-c4ccccc4)c3C=C12`, the Potency result in assay [2] is “inactive”.
Still for that read-out and setting: under `CC(C)(C)c1ccc(O)c(O)c1` stands “inactive”.
As for `C=CCn1c(=O)c2cnc(Nc3ccc(N4CCN(C)CC4)cc3)nc2n1-c1cccc(C(C)(C)O)n1`, the Potency in [2] was 0.685 µM (active); in assay [3], 0.172 µM (active); in [4], 0.611 µM (active); in assay [5] it was 0.968 µM (active).
For the compound `CCn1cc(C(=O)O)c(=O)c2cc3c(cc21)OCO3`, the Potency result in [2], in [3], in assay [4] and in [5] was “inactive” each time.
In the case of `CCc1cc(Nc2nccc(-c3c(-c4ccc(OC)c(C(=O)Nc5c(F)cccc5F)c4)nc4ccccn34)n2)c(OC)cc1N1CCC(N2CCN(S(C)(=O)=O)CC2)CC1`, the Potency entry in assay [2] and in [3] was “inactive” in each case. Further, the Potency in assay [4] is 21.7 µM (active).
Regarding `C1=CCOCc2cc(ccc2OCCN2CCCC2)Nc2nccc(n2)-c2cccc(c2)OCC1`, the values for the Potency in assay [2], in assay [3] and in assay [4] were 12.2 µM (active), 7.69 µM (active) and 24.3 µM (active), respectively.
As for `CCOc1cc2ncc(C#N)c(Nc3ccc(F)c(Cl)c3)c2cc1NC(=O)C=CCN(C)C`, the Potency was 10.9 µM (active) in assay [2], 1.93 µM (active) in assay [3], 19.3 µM (active) in assay [4] and 24.3 µM (active) in [5].
As for `CCOC(=O)C(=O)CCCCCCl`, the Potency result in assay [2], in [3], in assay [4] and in assay [5] was “inactive” in each case.
